# Bioassay records deposited in PubChem BioAssay by National Center for Advancing Translational Sciences (NCATS).
# ALDH1A1 block = blocks purified human ALDH1A1 activity; P00352; 220,000 compounds, 7.3% hits; Potency, µM (highest dose often 75.3 µM), usual class: inhibitors; Purified ALDH1A1, NADH fluorescence, propionaldehyde substrate; AID 1030
# HTT cytoprotect = Huntington cell model cytoprotection by ATP luminescence; PC12 HTT-Q103 induced, cytoprotection, ATP luminescence, 40 h; Potency, µM (highest dose often 56.4 µM), most hits filed as activators; 230,000 compounds, 0.14% hits; active = well fitted curve in the direction sought with a large enough effect; inconclusive = small, poorly fitted or top-dose-only effect, or another doubt; inactive = no such curve, though single readings can be large; an effect the other way counts as inactive or inconclusive; note: nearly all actives have a fitted effect of over 45% in size
#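 Quantitative HTS on tebufenozide-induced (100 nM) PC12 cells expressing HTTQ103 exon 1–GFP; compounds tested as a concentration series; survival measured via cellular ATP.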
# CBFb RUNX1 block = inhibitors of human CBF-beta and RUNX1 interaction. Potency, µM (top dose mostly 59.8 µM), actives largely listed as inhibitors. AlphaScreen CBFb-His/RUNX1-biotin binding, biochemical. 230,000 tested, under 10 active. Q01196+Q13951; active = well fitted curve in the direction sought with a large enough effect; inconclusive = small, poorly fitted or top-dose-only effect, or another doubt; inactive = no such curve, though single readings can be large; an effect the other way counts as inactive or inconclusive
#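 AlphaScreen binding: CBFb-His and RUNX1-biotin (30 nM each) preincubated 20 min, compound added for 15 min, then nickel and streptavidin beads for 90 min, all at room temperature. Disruption of the interaction by any mechanism counts as activity.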
# HTT aggregate = reduces HttQ103-GFP aggregates in PC12 cells. PC12 HttQ103-GFP aggregates, Acumen cytometry, 40 h. 220,000 compounds, 1.1% hits. AID 1688. Potency, µM (doses to about 46.1 µM), hits mostly inhibitors; active = well fitted curve in the direction sought with a large enough effect; inconclusive = small, poorly fitted or top-dose-only effect, or another doubt; inactive = no such curve, though single readings can be large; an effect the other way counts as inactive or inconclusive; note: nearly all actives have a fitted effect of over 60% in size
#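 Aggregates are detected as GFP objects 1–25 µm with signal 6 STDEV over background in lysates of induced PC12 cells. These carry Huntingtin exon 1 with 103 glutamines fused to GFP under an ecdysone promoter; compounds titrated.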
# HPGD inh = inhibitors of human 15-hydroxyprostaglandin dehydrogenase (HPGD); P15428; purified HPGD, NADH fluorescence kinetic, PGE2 substrate; Potency, µM, usual class: inhibitors; 150,000 compounds, 4.3% hits
# Target sequence (P15428 whole entry, looked up): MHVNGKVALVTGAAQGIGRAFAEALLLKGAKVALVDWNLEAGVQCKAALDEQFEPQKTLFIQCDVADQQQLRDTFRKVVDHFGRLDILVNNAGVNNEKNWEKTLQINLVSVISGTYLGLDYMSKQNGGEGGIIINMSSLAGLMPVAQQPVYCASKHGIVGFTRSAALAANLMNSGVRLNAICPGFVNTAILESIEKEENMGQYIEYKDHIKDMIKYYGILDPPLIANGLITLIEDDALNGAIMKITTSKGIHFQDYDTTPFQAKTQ
#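 20 nM HPGD preincubated 15 min at room temperature with compound in 50 mM Tris-HCl pH 8, 0.01% Tween 20. Started with 1 mM NAD+ and 30 uM prostaglandin E2; NADH fluorescence (360/450 nm) read 5 times over 30-s intervals, last minus first.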
# KDM4E inh = blocks human JMJD2E demethylase activity; 230,000 compounds, 1.6% hits; B2RXH2; AID 2147; JMJD2E catalytic domain, FDH-coupled NADH fluorescence (FDH is formaldehyde dehydrogenase); Potency, µM (highest dose often 57.1 µM), hits mostly inhibitors; note: nearly all actives have a fitted effect of over 50% in size
# Target sequence (B2RXH2 1-337 limits assumed): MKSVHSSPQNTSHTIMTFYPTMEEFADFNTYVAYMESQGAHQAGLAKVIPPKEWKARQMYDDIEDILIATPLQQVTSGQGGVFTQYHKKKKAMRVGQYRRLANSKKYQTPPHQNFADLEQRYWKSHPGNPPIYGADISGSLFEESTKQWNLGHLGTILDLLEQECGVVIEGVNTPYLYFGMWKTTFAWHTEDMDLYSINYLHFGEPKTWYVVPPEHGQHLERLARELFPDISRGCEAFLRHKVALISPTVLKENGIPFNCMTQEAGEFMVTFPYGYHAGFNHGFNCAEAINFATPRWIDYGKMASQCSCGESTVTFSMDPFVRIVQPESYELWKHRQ
# Numbers stand for hits; n = inactive; u = inconclusive; x = no result given; [ ] = remark or other dose. Sampled rows, rich in hits. Any-hit rate of the full collection: about 9.8%. Unless noted, calls come from the whole dose curve; as a rule, active = well fitted inhibition curve with a large enough effect (not every such curve was filed as active); inconclusive = small, poorly fitted or top-dose-only effect, or another doubt; inactive = no such curve, though single readings can be large or run the other way.
SMILES,ALDH1A1 block,HTT cytoprotect,CBFb RUNX1 block,HTT aggregate,HPGD inh,KDM4E inh
CC(C)NC(=O)CCCOc1ccc(Cl)cc1Cl,n,n,n,n[9.22 µM],14.1µM,n
CC(=O)[C@@H]1[C@@H]2C(=O)N(Cc3ccccc3)C(=O)[C@@H]2C2c3ccccc3C=CN21 (some centres undefined),20µM,n,n,n,u,n
CN(C)c1ccc(NC(=O)c2cn(-c3ccccc3)nc2-c2cccs2)cc1,8.9µM,n,u,n[9.22 µM],n,n
CCN(CC)CCCN1C=C2C(=O)C(C)(OC(=O)CCC(=O)OC)C(=O)C=C2C=C1C1CC1 (centres undefined),n[13.5 µM],n[10 µM],n[13.1 µM],x,n,u
O=[N+]([O-])c1ccc2ncnc(Nc3ccc4c(c3)OCCO4)c2c1,0.355µM,n,n,14.1µM,x,n
CCCc1ccc(/C=C2\C(=O)c3ccccc3C(O)=C2C(=O)OCC)cc1,u,n[10 µM],n,u,4.5µM,18µM
CC1CCC/C(=C\Nc2ccc(O)cc2)C1=O (centres undefined),8.91µM,n,n,n,u,u
COc1ccc(OC)c(NC(=O)CSc2nnc(C3CCCCC3)o2)c1,n,x,n,x,x,n
C=CCn1c(O)c(N=NC(=O)CNC(=O)/C=C/c2ccc(OC)cc2)c2ccccc21,u,n[10 µM],n,n[9.22 µM],x,n
CCCCNc1ccc(S(=O)(=O)c2cccc([N+](=O)[O-])c2)cc1[N+](=O)[O-],n,n[10 µM],u,n,n,n
COc1ccc(C(CC(=O)N2CCCCC2)C(C)C)cc1 (centres undefined),n,n[10 µM],n,n[9.22 µM],x,n
O=C(CCNc1cc(Cl)cc(Cl)c1)c1ccco1,7.9µM,n,n,n,n,n
Cc1cc(Oc2nnnn2-c2ccccc2)ccc1Cl,u,n,n,n[9.22 µM],n,n
O=C(/C(=N\Nc1ccc([N+](=O)[O-])cc1)Sc1nnnn1-c1ccccc1)c1ccccc1,3.2µM,n[10 µM],n,u,n,n
Cc1c(/C=N/NC(=O)c2cccnc2)c2ccccc2n1Cc1ccccc1,n,n[10 µM],n,10µM,x,u
Cc1ccc(CC2CC(=O)N(c3ccncc3)C2=O)cc1 (centres undefined),n,n[10 µM],n,n,n,n
CC(=O)c1ccc(OCC(O)Cn2nnc3ccccc32)cc1 (centres undefined),n,n,n,n,n,n
CCCn1c(SCC(=O)c2ccc(OC)c(OC)c2)nc2c1c(=O)n(C)c(=O)n2C,n,n[10 µM],n,n,n,n
Cc1nn(Cc2ccccc2)c(Cl)c1C(=O)NCc1ccco1,n,n[10 µM],n,n,x,n
O=C(/C=C/c1ccc(N2CCCCC2)c([N+](=O)[O-])c1)c1ccc(O)cc1,25µM,n[10 µM],u,18µM,x,n
CCOc1ccc(C(=O)NCc2cccnc2)cc1[N+](=O)[O-],n,n,n,n,x,n
O=C(Nc1ccc(N2CCN(C(=O)c3cccs3)CC2)c(Cl)c1)c1ccco1,28.2µM,n[10 µM],n,n,n,n
O=C(Oc1ccc(N(Cc2cccs2)C2=NS(=O)(=O)c3ccccc32)cc1)c1ccccc1,u,n,n,n[9.22 µM],n,n
COc1ccc(C2C3=C(CC(C)(C)CC3=O)OC(N)=C2[N+](=O)[O-])cc1 (centres undefined),19µM,n[10 µM],n,n,n,n
C=C1CSc2nc(=O)c3c4c(sc3n21)CCC4,n,n,n,n,14µM,n
SMILES,ALDH1A1 block,HTT cytoprotect,CBFb RUNX1 block,HTT aggregate,HPGD inh,KDM4E inh
NS(=O)(=O)c1cccc(NC(=O)CSc2ncnc3ccccc23)c1,x,n[10 µM],n,n[9.22 µM],x,n
COc1ccc(S(=O)(=O)Nc2ccc(NC(C)=O)cc2)cc1,n,n,n,n,n,n
CCC(=O)c1ccc(CCCCCC(=O)O)s1,n,n,n,n,n,n
O=C(NCc1ccccc1)NC1CC2CCC(C1)N2Cc1ccco1 (centres undefined),n,n,n,n[9.22 µM],n,n
COCc1cc(=O)[nH]c(-c2ccccc2OC(F)(F)F)n1,n,n[10 µM],n,n[9.22 µM],x,n
CCOc1ccc(-n2c(-c3ccccc3)c[n+]3c2CCC3)cc1,n,n[10 µM],n,6.31µM,x,n
CSCC[C@H](NC(=O)[C@H](CC(C)C)NC(=O)CNC(=O)[C@H](Cc1ccc(O)cc1)NC(=O)[C@H](Cc1ccccc1)NC(=O)[C@H](CCCCN)NC(=O)[C@H](CC(N)=O)NC(=O)[C@@H]1CCCN1C(=O)[C@H](CC(=O)O)NC(=O)[C@H](C)NC(=O)[C@@H]1CCC(=O)N1)C(N)=O,x,x,n,x,x,x
Cc1ccc(CSC2=Nc3ccccc3C3=NC(=O)CN23)cc1,u,n,n,n[9.22 µM],x,u
COc1ccc(-c2nn(-c3ccccc3)cc2CNC(=O)c2cccc([N+](=O)[O-])c2)cc1,n,n[10 µM],n,n,n,n
Cc1ccc(-c2nc3ccc(NS(=O)(=O)c4ccccc4)cc3[nH]2)o1,8.9µM,n,n,n,n,n
N#C/C(=C/c1ccc(N2CCCCC2)o1)C(=O)Nc1ccc2ccccc2c1,u,n[10 µM],n,2.5µM,u,25µM
Cc1cc(Cl)ccc1OCC(=O)Nc1nc(N)nc(N)n1,n[13.5 µM],n[10 µM],x,x,n,x
CCc1ccc(-c2csc3[n+]2CCN3C(C)=O)cc1,u,n,n,u,14µM,n
Cc1ccc(NC(=O)CN2C(=O)N/C(=C/c3cccn3-c3ccc(C(=O)O)cc3)C2=O)cc1,n,n[10 µM],x,n,25µM,u
Cc1ccc(CCNC(=O)C2CCC(CNc3c(N4CCCC4)c(=O)c3=O)CC2)cc1 (centres undefined),n,n,n,n,25µM,n
CCN(CC)c1ccc(CNc2nc3ccccc3n2CC)cc1,x,n[10 µM],n,n[9.22 µM],x,n
O=C(O)c1ccc(S(=O)(=O)c2ccc3c(c2)C(=O)N(Cc2ccco2)C3=O)cc1,u,n[0.074 µM],n,n,n,n
CN1CCN(C(=S)c2ccc(N(C)C)cc2)CC1,28.2µM,n[10 µM],n,n,15.8µM,u
S=C(Nc1ccccc1)N1CCN(C(=S)c2ccccc2)CC1,13µM,n,n,n,x,n
O=C(/C=C/c1ccc([N+](=O)[O-])cc1)N(c1ccccn1)C1CCCCC1,12.6µM,n,n,n,x,u
COc1cccc(CNC(=O)C23CN(Cc4ccccc4)CC2C(c2ccc([N+](=O)[O-])cc2)=NO3)c1 (centres undefined),u,n,n,n,n,n
CCc1ccc(/C=N/NC(=O)Cc2cccn2C)cc1,x,n[10 µM],n,n[9.22 µM],x,n
Cc1cccc(N/C(N)=N/c2nc(CSc3ccc(Cl)cc3)cc(=O)[nH]2)c1,x,n[10 µM],n,n[9.22 µM],x,n
Cc1cccc(NC(=S)NCC2CCCO2)c1 (centres undefined),n,n,n,n,14.1µM,n
CCOC(=O)N/N=C(/C)c1ccc(N2C(=O)C3CCCCC3C2=O)cc1 (centres undefined),n,n,n,n,x,n
CCCOC(=O)CCCCCCCCC(O)CN1CCCCC1 (centres undefined),17.8µM,n,n,n,x,n
O=C(CCc1ccc(S(=O)(=O)NCCc2ccccc2)cc1)NCc1ccco1,5µM,n[1.9 µM],n,n,n,n
